Assay results published in PubChem BioAssay (NCI).
This is part of a sample that, as a whole, favours compounds with a hit. Of some 83,000 tested, about 20% had one in any assay.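 Growth was measured after 48 h exposure to one concentration of compound in 96-well plates. Values under 10 count as active.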 Unmarked numbers belong to inactive results. Activity calls are given as the source filed them.

Tested on: HL-60(TB) leukemia
Experiment: NCI-60 one-dose screen, 48 h (100 = growth as untreated, 0 = no growth, -100 = all killed)
Conditions: 10 µM unless noted

| SMILES | growth |
| --- | --- |
| COc1cc(/C=C/c2nnc(-c3cc(-c4ccccc4)n[nH]3)o2)cc(OC)c1OC | 75.1% |
| CC(C)(C)OC(=O)Nc1ccc2c(c1)C(NC(=O)Nc1cccc(C#N)c1)CC(C)(C)O2 (stereo not drawn) | 5.38% (active) |
| O=C(OCc1ccc2c(Br)cc(Br)c(O)c2n1)N1CCN(C(=O)c2cc3ccccc3[nH]2)CC1 | 53.9% |
| COc1cc(C(=O)/C(C)=C/c2c[nH]c3ccccc23)cc(OC)c1OC | -9.27% (active) |
| CCOC(=O)c1sc(-c2ccc(OS(=O)(=O)C[C@]34CCC(CC3=O)C4(C)C)c(C=O)c2)nc1C | -5% (active) |
| O=C(COc1cc(O)c2c(=O)cc(-c3ccccc3)oc2c1)Nc1ccccc1 | 74.5% |
| O=C(NCCCNc1cc(-c2cn(-c3ccccc3)nc2-c2cccc(O)c2)ccn1)c1ccc(F)cc1 | -2.74% (active) |
| O=C1/C(=C/c2ccc(C(F)(F)F)cc2)COc2ccc(O)cc21 | -36.1% (active) |
| O=C(/C(Br)=C/c1ccccc1)c1ccccc1 | -2.59% (active) |
| CC(=O)Nc1scc[n+]1Cc1ccccc1 | 55.3% |
| CCOc1cccc(/C=N\Nc2nc(=O)cc(C(=O)OC)s2)c1O | 72.8% |
| COc1ccc(S(=O)(=O)n2cc(C(=O)C(=O)Nc3ccncc3)c3ccccc32)cc1F | -46.4% (active) |
| COc1ccccc1NS(=O)(=O)c1cccc(C(=O)Nc2ccc(Br)cc2)c1 | 29.4% |
| CC1CCC2(C(=O)O)CCC3(C)C(=CCC4C5(C)CC(O)C(O)C(C)(CO)C5C(O)CC43C)C2C1C (stereo not drawn) | 118% |
| CC/C=C\C[C@H](O)C/C=C1/C(=O)C=C[C@@]1(C)C/C=C\CCCC(=O)OC | 98.9% |
| CCC(=O)Oc1ccc2c(c1)CC[C@@H]1[C@@H]2CC[C@]2(C)C[C@H](OC(=O)CC)C[C@@H]12 | 30.8% |
| O=C(O)c1cn(C2CC2)c2cc(N3CCN(Cc4c(O)ccc5ccccc45)CC3)c(F)cc2c1=O | 71.6% |
| COc1ccc(-c2ccc(-c3ccc(C(=N)N)cn3)s2)cc1Cl | -55.3% (active) |
| CC(C)C(=O)Nc1nc2c(s1)CCCc1ccn(S(=O)(=O)c3ccccc3)c1-2 | 83.8% |
| CCN1C(=O)N(CC)C2C1NN=c1s/c(=C3\C(=O)Nc4ccccc43)c(=O)n12 (stereo not drawn) | -25% (active) |
| Nc1ccc2c(c1)Cc1cc(NC(=O)C(F)(F)F)ccc1-2 | 98.4% |
| Cc1cccc(/C=C2\N=C(c3ccccc3)N(c3ccc(S(N)(=O)=O)cc3)C2=O)c1 | 92.7% |

| SMILES | growth |
| --- | --- |
| CCOC(=O)Cc1cnn(C)c1NC(=O)c1ccc(Cl)cc1NC(C)=O | 102% |
| O=C(C(=O)c1cccnc1)c1cccnc1 | 104% |
| COc1ccc(/C=C/C(=O)CCC(=O)O)cc1OC | 96.7% |
| COc1ccc(N(C)c2ncnc3occ(C)c23)cc1 | -34.9% (active) |
| CN1CCN(C(=O)/C=C/c2ccc([N+](=O)[O-])o2)CC1 | 66.2% |
| Nc1ccc(Br)cn1 | 75.5% |
| CSc1ncc(C)c(Nc2ccc(Cl)cc2)n1 | 112% |
| C=CCOc1ccc(/C(Cl)=N/N=C(\Cl)c2cc(OC)c(OC)c(OC)c2)cc1 | 39.6% |
| CCCCCCCCCCC(C)Br (stereo not drawn) | 93.1% |
| COc1cc(-c2nn(-c3ccc(NC(=O)Nc4cc(C(F)(F)F)cc(C(F)(F)F)c4)cc3)cc2-c2ccncc2)ccc1Cl | 4.78% (active) |
| COc1ccc(-c2ccc(-c3ccc(C(=N)N)o3)o2)cc1 | -46.2% (active) |
| Clc1nc(Oc2ccccc2)nc(-c2cn(-c3ccccc3)c3ccccc23)n1 | 63.2% |
| Cc1cc(-c2cc(OC(=O)c3ccccc3)ccc2Cl)cc2nnc(Nc3ccc(OCCN4CCCC4)cc3)nc12 | 116% |
| COc1ccc(-c2cc(-c3c(C)oc4cc5occc5c(OC)c4c3=O)nc(N)c2C#N)cc1OC | 57.9% |
| O=C(Cc1ccccc1)Nc1nnc(NC2CCN(c3nnc(NC(=O)Cc4ccccc4)s3)CC2)s1 | 96.7% |
| COc1cc(OC)cc(-c2ccc(-c3ccc(C(=N)N)cc3)s2)c1 | -57.8% (active) |
| NC(=O)C1(N2CCCCC2)CCN(CCCC(=O)c2ccc(F)cc2)CC1 | 9.84% (active) |
| C[C@@H]1CC[C@@H]2[C@@H]1[C@H](OC(=O)/C=C/c1ccccc1)[C@]1(c3ccccc3)C[C@@H](OC(=O)CO)[C@@]2(C)O1 | 105% |
| C=C1CCC2C3(C)COC(c4ccccc4)OC3CCC2(C)C1C/C=C1/C(=O)OCC1OC(C)=O (stereo not drawn) | 56% |
| CC(=O)Nc1c(Cl)cc2c(c1Cl)Cc1ccccc1-2 | 99.7% |
| O=C(Cc1ccc(/C=C/C(=O)c2ncc[nH]2)cc1)Nc1ccc(S(F)(F)(F)(F)F)cc1 | 42.1% |
| O=C1OC(c2ccccc2)=N/C1=C\c1ccc([N+](=O)[O-])cc1 | 119% |

| SMILES | growth |
| --- | --- |
| CCOCC(=O)C(C#N)c1ccc(Cl)c(Cl)c1 (stereo not drawn) | 102% |
| COc1ccc(C[C@H](N)C(=O)N[C@@H]2[C@@H](CO)OC(n3cnc4c(N(C)C)ncnc43)[C@@H]2O)cc1 (stereo partly drawn) | -29.9% (active) |
| COc1ccc(/C=C/C(=O)c2cc(OC)c(OC)c(OC)c2)cc1OCC(=O)Nc1nc2ccc(OC(F)(F)F)cc2s1 | 6.61% (active) |
| O=C(Nc1ccc(-n2ccc3c(NC(=O)c4ccccc4)ncnc32)cc1)Nc1ccc(Cl)c(Cl)c1 | 62.1% |
| C[C@H]1C(=O)N2c3ccccc3[C@@]3(O)C[C@@H](n4cnc5ccccc5c4=O)C(=O)N1[C@@H]23 | 64.6% |
| Cc1nn(-c2ccccc2)c2nc(Cl)c(C=O)c(-c3ccccc3)c12 | 95.8% |
| CCOC(=O)C1=C(C)NC(SCc2nnc(-c3ccc(Cl)cc3)o2)=NC1c1ccc(Cl)cc1 (stereo not drawn) | 21.4% |
| O=C(c1c[nH]c2ccccc12)c1n[nH]c(=S)n1-c1cccc(Br)c1 | 88.8% |
| CC(C)(C)C(CCc1ccc(Cl)cc1)N1CCN(C2CCCCC2)CC1 (stereo not drawn) | 48.2% |
| CC(C)N(CCCC#N)C(C)C | 102% |
| CCOC(=O)C1=C(C)NC(C)=C(C(=O)OCC)C1(C)C | 69.3% |
| O=C1c2ccccc2C(=O)c2c(N=Nc3sc(=O)[nH]c3S)cccc21 | 111% |
| CCCCCCCCCCCCCCCC[N+]1(C)CCN(SN2CC[N+](C)(CCCCCCCCCCCCCCCC)CC2)CC1 | 0.773% (active) |
| NC(=S)N/N=C(\c1ccc(Cl)cc1)C1CC1 | 75.7% |
| Clc1ccc(N2N=C(c3cccc(Nc4ccncc4)c3)CC2c2ccc3c(c2)OCO3)cc1 (stereo not drawn) | 22.5% |
| Cc1c(Cl)cccc1NC(=O)CN1CCOCC1 | 81.7% |
| CC(C)OC(=O)Nc1cc(F)c(F)cc1F | 98.6% |
| COc1ccc2c(c1)C(=O)/C(=C/c1ccc(O)cc1)O2 | 59.4% |
| CN1c2ccccc2S(=O)(=O)n2c(SCC(=O)Nc3nc4ccc(F)cc4s3)nnc21 | 105% |
| CCN1C(=O)/C(=c2\sc3n(c2=O)NC2C(N=3)N(CC)C(=O)N2CC)c2ccccc21 (stereo not drawn) | -4.75% (active) |
| CC(=O)c1ccc(C)cc1 | 93.4% |
| CN(C)c1nc(-c2ccco2)n2nc(-c3ccco3)cc2n1 | 97.3% |

| SMILES | growth |
| --- | --- |
| NNc1ccc(Cl)cc1Cl | 8.29% (active) |
| COc1cc2nc3cc([N+](=O)[O-])ccc3c(NCCNCC(C)O)c2cc1OC (stereo not drawn) | -16.8% (active) |
| Cc1cccc(-c2nc(Nc3ccc4ncsc4c3)c3ccccc3n2)n1 | 62.5% |
| COc1ccc2c(c1)c(-c1nc(-c3c[nH]c4ncccc34)cs1)cn2CCNC(=O)OC(C)(C)C | 69.2% |
| CCN(CC)c1ccc(N2C(=O)/C(=C/c3cccs3)SC2=S)cc1 | 92.6% |
| Cc1cc2nc3c4cc(C=O)ccc4n(CCN(C)C)c3nc2cc1C | 16.9% |
| C=C(C)[C@@H]1CC[C@]2(/C=N/Nc3ccncc3)CC[C@]3(C)[C@H](CC[C@@H]4[C@@]5(C)CCCNC(C)(C)[C@@H]5CC[C@]43C)[C@@H]12 | 58.5% |
| N=C(N)c1ccc(-c2ccc(-c3ccc(-c4cccs4)s3)s2)cc1F | 99.7% |
| Cc1cc(C(O)CN(C)C)cc2c1ccc1cc(C(C)C)ccc12 (stereo not drawn) | -52.8% (active) |
| NC(Cc1ccc(O)c([N+](=O)[O-])c1)C(=O)O (stereo not drawn) | 114% |
| CCCCCCCCCCCCCCCCn1cc[n+](C)c1 | 45.7% |
| O=[N+]([O-])/C(=C\c1ccco1)c1ccccc1Cl | 81.6% |
| CC/C=C\C[C@H](O)C/C=C1/C(=O)C=C[C@@H]1C/C=C\CCCC(=O)OC(C)C | -38.3% (active) |
| N=C1c2nc3n(c2C(=O)c2nc4n(c21)CCCCC4)CCCCC3 | 103% |
| O=C(O)c1ccc(-c2ccc(/C=N/Nc3nc(Nc4ccccc4)nc(N4CCCCC4)n3)o2)cc1 | 66.4% |
| CCOC(=O)/C(C)=C\c1ccc(OC)c(OC)c1 | 88.4% |
| C=C(c1ccc(C(=O)O)c(F)c1)c1cc2c(cc1C)C(C)(C)CCC2(C)C | 97.2% |
| Cc1ccc(-c2c(-c3ccccc3)c(=O)oc3ccc(C)cc23)cc1 | 87% |
| O=C(CN1N=C(c2ccc(F)cc2)CCC1=O)Nc1nccs1 | 95.3% |
| COC(CCCl)c1ccc(Cl)cc1 (stereo not drawn) | 94.2% |
| CS(=O)(=O)c1nnc(-c2ccccc2)s1 | 64.8% |
| CCCn1ccnc1C(O)c1ccc(OCc2ccccc2)c(OC)c1 (stereo not drawn) | 96.7% |
